The values that follow come from the supplement of paper PMC10849652.

The full data set covers some 7,900 targets. This sample favours those with a hit. About 0.6% of all pairs of compound and target were hits. A number with no mark means an inactive call.

Common to all, as to test: log2 fold change, soluble protein after heating vs DMSO (PISA); higher = thermal stabilisation; K562 cells, 10 uM, 30 min; active = over 0.2 and 3.5 SD of the protein, either way, in both replicates (recomputed)
One assay deals with ZW10 (UniProt O43264). An outline of the steps:
(§1)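 Thermal stability values are relative to control samples and come from duplicates. They are expressed as log2 fold changes. For measurement, K562 cells (2×10^6 cells/mL) received 10 μM compound for 30 min, and aliquots were heated for 3 min over 48°C-58°C, pooled, and extracted at 4°C in PBS with 0.5% NP-40. Soluble protein, the supernatant after 21,000xg for 90 min, was quantified by TMTpro 16plex LC-MS/MS with equalised channel sums.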

The target of the next assay is ZWILCH (UniProt Q9H900). An outline of the steps: as §1
For another assay, the target named is ZYG11B (UniProt Q9C0D3). Summed up:
as §1

Chain of ZW10 (O43264 whole entry, looked up): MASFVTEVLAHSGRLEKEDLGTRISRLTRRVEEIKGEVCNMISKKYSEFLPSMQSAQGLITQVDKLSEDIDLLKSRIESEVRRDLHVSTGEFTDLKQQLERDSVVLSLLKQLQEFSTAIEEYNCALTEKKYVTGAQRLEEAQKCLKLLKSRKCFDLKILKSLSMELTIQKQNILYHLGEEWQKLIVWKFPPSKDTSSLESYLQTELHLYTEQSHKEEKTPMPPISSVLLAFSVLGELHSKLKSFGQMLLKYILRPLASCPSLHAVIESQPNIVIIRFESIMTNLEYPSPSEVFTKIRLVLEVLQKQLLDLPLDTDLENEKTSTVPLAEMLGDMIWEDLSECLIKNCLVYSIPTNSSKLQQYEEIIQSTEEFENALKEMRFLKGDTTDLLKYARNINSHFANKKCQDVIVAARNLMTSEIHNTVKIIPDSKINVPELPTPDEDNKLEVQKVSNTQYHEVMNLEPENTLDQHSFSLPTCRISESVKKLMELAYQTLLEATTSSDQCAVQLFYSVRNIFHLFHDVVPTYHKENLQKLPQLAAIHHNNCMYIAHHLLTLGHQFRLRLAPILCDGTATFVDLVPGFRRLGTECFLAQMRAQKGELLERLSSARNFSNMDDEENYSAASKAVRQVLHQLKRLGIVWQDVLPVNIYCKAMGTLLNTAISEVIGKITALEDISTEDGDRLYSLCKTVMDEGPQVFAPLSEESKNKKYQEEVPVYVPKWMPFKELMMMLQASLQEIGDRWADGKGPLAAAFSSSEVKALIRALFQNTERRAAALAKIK
Chain of ZWILCH (Q9H900 whole entry, looked up): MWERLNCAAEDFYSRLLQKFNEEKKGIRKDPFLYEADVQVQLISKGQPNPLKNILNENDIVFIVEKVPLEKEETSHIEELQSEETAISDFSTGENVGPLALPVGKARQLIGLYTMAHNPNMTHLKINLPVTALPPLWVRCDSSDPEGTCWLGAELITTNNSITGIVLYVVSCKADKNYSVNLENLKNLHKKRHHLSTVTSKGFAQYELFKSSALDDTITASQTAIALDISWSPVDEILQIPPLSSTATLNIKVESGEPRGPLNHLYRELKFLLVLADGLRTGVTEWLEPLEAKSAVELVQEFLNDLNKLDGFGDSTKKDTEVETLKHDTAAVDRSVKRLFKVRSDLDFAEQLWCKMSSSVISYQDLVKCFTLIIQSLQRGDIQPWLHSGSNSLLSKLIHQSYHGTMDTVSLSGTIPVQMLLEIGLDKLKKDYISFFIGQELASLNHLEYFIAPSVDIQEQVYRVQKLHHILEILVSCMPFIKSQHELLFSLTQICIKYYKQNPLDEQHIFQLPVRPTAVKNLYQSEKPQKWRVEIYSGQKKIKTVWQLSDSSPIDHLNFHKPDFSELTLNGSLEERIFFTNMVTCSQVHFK
Chain of ZYG11B (Q9C0D3 whole entry, looked up): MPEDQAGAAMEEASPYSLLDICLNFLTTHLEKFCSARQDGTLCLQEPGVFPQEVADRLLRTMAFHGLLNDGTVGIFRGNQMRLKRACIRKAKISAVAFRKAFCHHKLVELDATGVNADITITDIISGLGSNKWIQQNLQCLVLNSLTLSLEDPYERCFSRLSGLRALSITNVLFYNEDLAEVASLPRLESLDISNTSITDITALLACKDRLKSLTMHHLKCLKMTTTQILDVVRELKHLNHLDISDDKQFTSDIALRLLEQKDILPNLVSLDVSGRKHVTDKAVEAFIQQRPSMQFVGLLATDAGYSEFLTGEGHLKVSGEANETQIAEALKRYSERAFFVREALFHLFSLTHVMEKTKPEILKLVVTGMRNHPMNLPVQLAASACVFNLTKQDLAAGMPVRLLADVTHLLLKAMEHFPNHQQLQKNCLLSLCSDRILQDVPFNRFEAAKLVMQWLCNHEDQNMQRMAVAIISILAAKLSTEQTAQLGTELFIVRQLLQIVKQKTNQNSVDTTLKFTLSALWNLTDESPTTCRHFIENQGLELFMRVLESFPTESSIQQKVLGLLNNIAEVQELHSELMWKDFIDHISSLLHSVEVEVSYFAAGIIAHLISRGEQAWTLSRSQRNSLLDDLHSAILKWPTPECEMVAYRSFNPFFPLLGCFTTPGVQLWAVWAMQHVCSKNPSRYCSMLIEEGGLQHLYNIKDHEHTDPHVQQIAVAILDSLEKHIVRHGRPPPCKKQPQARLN

In the case of `CNc1nc(-c2ccc3c(N)n[nH]c3c2)cc(N2C[C@@H](C(=O)NC3CCCCC3)CC[C@H]2C)n1`, the log2 fold change in the assay with ZW10 was 0.009; with ZWILCH, -0.037; in the assay with ZYG11B it was 0.002.

With `CN1CC[C@H](c2c(O)cc(O)c3c(=O)cc(-c4ccccc4Cl)oc23)[C@H](O)C1` [alvocidib], the values for the log2 fold change with ZW10, with ZWILCH and with ZYG11B were -0.02, -0.034 and -0.055, respectively.

For `NC1(Cc2ccc(Cl)cc2)CCN(c2ncnc3[nH]ccc23)CC1`, the log2 fold change was -0.062 with ZW10, -0.049 with ZWILCH and 0.055 with ZYG11B.

On to `Cc1cc(SCc2sc(-c3ccc(C(F)(F)F)cc3)nc2C)ccc1OCC(=O)O`, for which the log2 fold change in the assay with ZW10 is 0.088; with ZWILCH, 0.027; with ZYG11B it was -0.133.

For the compound `CNCc1ccc(-c2[nH]c3cc(F)cc4c3c2CCNC4=O)cc1` [rucaparib], the log2 fold change is 0.128 with ZW10, -0.051 with ZWILCH and 0.061 with ZYG11B.

`Cc1ccc(NC(=O)c2ccc(CN3CC[C@H](N(C)C)C3)c(C(F)(F)F)c2)cc1Nc1nccc(-c2cncnc2)n1` [bafetinib]: the log2 fold change with ZW10 was 0.003; with ZWILCH, -0.031; in the assay with ZYG11B, -0.272 (active).

As for `c1cc(OCCN2CCCCC2)cc(-c2n[nH]c3ccc(-c4nnc[nH]4)cc23)c1`, the log2 fold change was -0.016 with ZW10, -0.048 with ZWILCH and 0.002 with ZYG11B.

`Cc1cc(Nc2cc(CN3CCOCC3)c3nc(C)c(Cc4ccc(Cl)cc4F)n3n2)n[nH]1` [gandotinib]: the values for the log2 fold change with ZW10, with ZWILCH and with ZYG11B were -0.108, -0.12 and 0.093, respectively.

Turning to `Cc1nc(Nc2n[nH]c3c2CN(C(=O)N[C@H](CN(C)C)c2ccccc2)C3(C)C)c2sccc2n1`, the log2 fold change is -0.11 in the assay with ZW10, -0.042 in the assay with ZWILCH and 0.026 with ZYG11B.
